High-throughput results as filed in PubChem.
An excerpt weighted towards active compounds, which were near 4.7% of everything screened.
TRHR agonist: activates the human TRH receptor. P34981. activation, % at 2 µM. TRHR cells, calcium flux fluo-8, FDSS agonist mode. 360,000 tested, 0.18% active
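TRHR-expressing cells, plated overnight in medium with 10% serum, were loaded with fluo-8 calcium dye at room temperature. After a 10 s baseline, library compound was pin-added and calcium release was recorded kinetically (ex 480/em 530) as agonist response.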
D1 potentiator: enhances dopamine response at the human D1 receptor. AID 504651. P21728. 360,000 tested, 0.036% active. potentiation, % at 10 µM. HEK293 TREx D1 cells, calcium flux, dopamine EC20 potentiation; in the data active = potentiation above about 30%
Target sequence (P21728 whole entry, looked up): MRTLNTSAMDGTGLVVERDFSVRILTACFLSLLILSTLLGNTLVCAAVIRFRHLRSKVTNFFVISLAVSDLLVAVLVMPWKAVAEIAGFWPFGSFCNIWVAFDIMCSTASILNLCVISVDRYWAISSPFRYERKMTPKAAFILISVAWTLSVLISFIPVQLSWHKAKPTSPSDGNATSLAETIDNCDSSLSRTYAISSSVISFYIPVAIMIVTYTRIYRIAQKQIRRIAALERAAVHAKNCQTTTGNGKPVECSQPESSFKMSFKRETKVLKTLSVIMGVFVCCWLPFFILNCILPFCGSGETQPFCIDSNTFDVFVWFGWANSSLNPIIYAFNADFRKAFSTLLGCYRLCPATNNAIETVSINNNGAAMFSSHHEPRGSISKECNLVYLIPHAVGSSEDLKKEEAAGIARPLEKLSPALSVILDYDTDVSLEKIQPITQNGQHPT
D1 ag: human D1 receptor agonism; HEK293 T-REx D1 cells, calcium flux, agonist mode; activation, % at 2 µM; 360,000 tested, 1% active; P21728
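Agonism was scored from calcium flux recorded over 180 s (1 read/s) after pintool compound addition, following a 10-cycle baseline. Cells were inducible force-coupled HEK293 TREx D1, plated overnight at 30 C and loaded with no-wash calcium dye.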
D1 antag: human D1 dopamine receptor antagonism | P21728 | HEK293 TREx D1 cells, calcium flux, dopamine EC80; hits give low values | AID 504652 | activity change, negative = inhibition, % at 10 µM | 360,000 tested, 3.2% active; in the data active = activity change below about -30%
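Tetracycline-induced HEK293 Trex D1 cells, force-coupled to calcium, dye-loaded; compounds added and read 180 s, then EC80 dopamine added and calcium flux tracked kinetically another 180 s.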
TRHR enhancer: allosteric enhancers of human TRH receptor; TRHR cells, fluo-8 calcium fluorescence, EC20 TRH enhancement; enhancement, % at 2 µM; 360,000 tested, 0.66% active; in the data active = enhancement above about 30%
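Enhancer read-out: after compound pinning and an initial kinetic agonist-mode read, an EC20 of TRH (10 nM final) was injected and fluo-8 calcium signal (Ex 480/Em 530) followed at 1 s/cycle for 100 cycles in TRHR-expressing cells.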
Large screens that a line does not name were inactive; ! = repeats disagree. Cut-off read from the data, not from the text of the source, unless noted: active = activation above about 30%; inactive = the rest.

Cc1cccc(C)c1NC(=O)CSc1nc2ccccc2c2nc(CCc3c(C)n[nH]c3C)nn12	D1 antag -46.2
Nc1c2c(nc3ccccc13)N(C1CCCCC1)CC2	D1 antag -37
Cc1ccc(CN2CCC(c3nc4ccc(Cl)cc4[nH]3)CC2)cc1	D1 antag -31
O=C(NCCc1cccc(C(F)(F)F)c1)C1CCC(=O)N(C2CC2)C1 (stereo not drawn)	none
COc1ccc(CNC(=O)c2cc3c(=O)n(Cc4ccco4)ccc3nc2C)cc1	D1 antag -35
O=C(/C=C/c1ccccc1)Nc1nc2n(n1)C(c1ccc(F)cc1)C=C(c1ccccc1)N2 (stereo not drawn)	none
CCCCc1ccc(NC=C2C(=O)OC3(CCCCC3)OC2=O)cc1	none (no result: D1 antag)
Nc1ccc2nc3c(=O)n(CCc4ccccc4)c(=O)[nH]c3nc2c1	TRHR agonist 164, D1 ag 435, TRHR enhancer 58
O=[N+]([O-])c1ccc(OCCCCCN2CCOCC2)cc1	none
CCN(CC)CCCNc1cc(C)nc2cc(-c3cccs3)nn12	none
CCCCN(Cc1nc2ccccc2c(=O)[nH]1)C(=O)COc1ccc(F)cc1Cl	D1 antag -42
CCCCn1c(N)c(Br)c(=O)[nH]c1=O	none
OC(CN1CCN(c2cccc(Cl)c2)CC1)c1ccc(F)cc1 (stereo not drawn)	none
COc1ccc2cc(S(=O)(=O)N3CCCC(C)C3)ccc2c1 (stereo not drawn)	none
COc1cc(/C=N/NC(=O)CCN2CCCCC2)ccc1O	TRHR enhancer 34
CCOc1ccc(NC(=O)COc2nsnc2N2CCCCC2)cc1	none
O=C(O)c1ccc(S(=O)(=O)c2ccc3c(c2)C(=O)N(NC(=O)c2ccc(O)cc2)C3=O)cc1	none
Cc1ccc(N(CC(=O)Nc2ccc(Br)c(C)c2)S(=O)(=O)c2cccs2)cc1	D1 antag -51.8
COc1cccc(-c2nc(CS(=O)(=O)CC(=O)NCCc3ccccc3)c(C)o2)c1	none
N#Cc1ccccc1NC(=S)NC(=O)C1CCC1	none
CCS(=O)(=O)c1ncc(Cl)c(C(=O)Nc2ccccc2)n1	D1 antag -30
COC(=O)c1ccc(NC(=O)CN2CCN(S(=O)(=O)c3cc(Cl)ccc3OC)CC2)cc1	D1 ag 38
Cc1c(Cl)cccc1NC(=O)Nc1c[nH]c(=O)[nH]c1=O	none
O=C(NN=C1CCCCCC1)c1c[nH]c2ccccc12	D1 antag -46
CC1(C)CC(=O)c2c(Cc3ccccc3)noc2C1	TRHR enhancer 31.7
Cc1c(C(=O)NCc2ccc3c(c2)OCO3)sc2nc(-c3ccc(F)cc3)cn12	D1 antag -42
c1coc(CNC2CCCCCCC2)c1	D1 antag -48
CS(=O)(=O)Nc1ccc(C(=O)Nc2ccc3ccccc3c2)cc1	D1 antag -38
CC(C)(C)N(Cc1ccccc1)C(=O)c1cc2ccccc2o1	none
S=C(NCc1ccccc1)N1CCN(Cc2ccc3c(c2)OCO3)CC1	none
CN(CC(=O)Nc1ccc(Cl)c(C(F)(F)F)c1)C(=O)C1CCCO1 (stereo not drawn)	none (no result: D1 potentiator)
Cc1nn(Cc2ccc(C(=O)NN)cc2)c(C)c1Cl	D1 antag -44
COc1ccc(OC)c(NC(=O)c2nnn(Cc3ccccc3C)c2N)c1	D1 antag -52
CCSc1nn(CC(=O)Nc2cccc(CC)c2)c(N)c1S(=O)(=O)c1ccccc1	none
O=C(CSc1ccc(C(F)(F)F)cc1[N+](=O)[O-])Nc1ccccc1	D1 ag 37.2
CCOC(=O)c1ccc(N2NC(=O)/C(=C/c3ccc(OC(=O)c4ccco4)c(OC)c3)C2=O)cc1	none
CC(C)(C)NC(=O)NC(=O)COC(=O)c1cccc(F)c1	none
COc1c(S(=O)(=O)N2CCN(C(=O)c3ccco3)CC2)ccc(Cl)c1Cl	none
O=C(CCn1cnc2ccccc21)N=Nc1c(O)[nH]c2ccccc12	D1 antag -77
COc1ccc(N/C(N)=N/c2nc(C)cc(=O)[nH]2)cc1	D1 antag -37
Cc1cc(NC(=O)CSc2nnc(NC(=O)C3CC(=O)N(c4ccccc4C)C3)s2)no1 (stereo not drawn)	none
COc1ccc2nc(N(Cc3cccnc3)C(=O)CCc3ccccc3)sc2c1	none (no result: D1 antag)
COc1cc(N2CCCC2)c(OC)cc1/C=C1/NC(=S)NC1=O	TRHR agonist 71, D1 ag 183, D1 antag -35
CC(C)CCNC(=O)c1ccc2c(c1)NC(=O)C(CS(=O)(=O)Cc1cccc(Br)c1)N2 (stereo not drawn)	D1 antag -42
CCOc1ccc(/C=C2/SC(=O)NC2=S)cc1	none
COc1ccc(CNC(=O)C2=C(C)C(=O)OC23CCCCC3)cc1	none
CCc1ccccc1OCc1nc2ccc(S(=O)(=O)N3CCOCC3)cc2[nH]1	TRHR enhancer 32.6 (no result: D1 antag)
N/C(Cc1ccc(Cl)c(Cl)c1)=N\OC(=O)c1ccc(Br)o1	none
CCN1C(=O)N/C(=C/c2ccc(C)o2)C1=O	none
CCOc1cc(C(=O)Nc2ccc(S(=O)(=O)Nc3cc(C)on3)cc2)cc(OCC)c1OCC	none
CCOC(=O)c1cc(C#N)c(SC)nc1-c1ccccc1	D1 antag -44
COc1ccccc1N1CCN(C2CCCN(C(=O)c3cccc(-c4ccco4)c3)C2)CC1 (stereo not drawn)	none
CCCSc1nnc(NC(=O)c2nc(SC)ncc2Cl)s1	D1 antag -36
Cc1ccc(S(=O)(=O)n2nc(C)c(S(=O)(=O)N3CCC(C)CC3)c2C)cc1	none
CCN1CCN(c2c(S(=O)(=O)c3ccc(C)c(C)c3)cnc3cc(OC)c(OC)cc23)CC1	D1 antag -66
Cn1nc(OCC(N)=O)ccc1=O	D1 antag -51
Cc1cccc(N2CCN(C(=O)NC3CCCCC3)CC2)c1C	D1 ag 33, D1 antag -41
S=C(Nc1ccc2nsnc2c1)NC1CCCCC1	D1 ag 46
COC(=O)CNC(=O)CCc1nnc(C2(c3ccc(Cl)cc3)CCC2)o1	none
C[C@H]1CN(S(=O)(=O)c2ccc3c(c2)OCCO3)CCN1S(=O)(=O)c1c(F)cccc1F	TRHR enhancer 39
COc1ccc(S(=O)(=O)N2CCN(CCOc3ccc(Br)cc3)CC2)cc1OC	none
CCCCCC(=O)Nc1ccc(N2CCN(CC)CC2)c(Cl)c1	D1 antag -52
CCOC(=O)c1c(C)oc2nc(C)nc(NCCCN3CCN(c4cccc(C)c4)C(C)C3)c12 (stereo not drawn)	TRHR enhancer 37.7
Cc1cc(NC(=O)CCN2CCC(C(N)=O)CC2)ccc1Br	none
